Screening results from PubChem BioAssay.
AmpC detergent – inhibitors of E. coli AmpC beta-lactamase with detergent; AID 485294; P00811; AmpC hydrolysis of nitrocefin, absorbance 480 nm, 0.01% Triton; 370,000 tested, 0.041% active; Potency, µM (top dose mostly 114 µM), without a hit: at the highest dose activity change, negative = inhibition, usual class: inhibitors;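 note: 0% = no-compound wells and -100% = no-enzyme wells; nearly all actives have a fitted effect of over 25% in size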
Target sequence (P00811 whole entry, looked up): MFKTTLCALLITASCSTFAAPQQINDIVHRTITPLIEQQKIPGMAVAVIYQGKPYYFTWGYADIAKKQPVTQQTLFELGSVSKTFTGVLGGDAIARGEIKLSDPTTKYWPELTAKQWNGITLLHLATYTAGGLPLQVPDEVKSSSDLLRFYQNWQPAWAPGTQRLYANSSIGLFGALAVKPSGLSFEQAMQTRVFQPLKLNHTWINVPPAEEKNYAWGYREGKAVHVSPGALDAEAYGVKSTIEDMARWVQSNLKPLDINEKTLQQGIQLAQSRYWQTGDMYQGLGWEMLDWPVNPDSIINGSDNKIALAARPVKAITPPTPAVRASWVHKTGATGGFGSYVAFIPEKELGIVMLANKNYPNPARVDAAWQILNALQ
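AmpC (5.3 nM in the dispensed reagent) in 20 mM phosphate pH 7.0 with 0.01% (detergent screen) or 0.0001% Triton X-100 was preincubated with compounds for 15 min at room temperature. Nitrocefin was then added from an 800 uM solution, and hydrolysis was followed at 480 nm.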
AmpC no deterg – AmpC beta-lactamase inhibition without detergent; P00811; AmpC nitrocefin hydrolysis, absorbance 480 nm, 0.0001% Triton; Potency, µM (series often up to 57.1 µM), inactives show top-dose activity change, negative = inhibition, hits mostly inhibitors; 330,000 tested, 0.52% active;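 note: plate controls were no compound for no effect and no enzyme for full effect; nearly all actives have a fitted effect of over 20% in size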
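AmpC (5.3 nM in the dispensed reagent) in 20 mM phosphate pH 7.0 with 0.01% (detergent screen) or 0.0001% Triton X-100 was preincubated with compounds for 15 min at room temperature. Nitrocefin was then added from an 800 uM solution, and hydrolysis was followed at 480 nm.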
Pf growth 96h – inhibits malaria parasite growth, 96 h. AID 504834. P. falciparum luciferase reporter growth, 96 h. Potency, µM (doses to about 28.7 µM), for the others: at the highest dose activity change, negative = inhibition, hits mostly inhibitors. 320,000 tested, 6.9% active
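Two parasite generations (96 h, 37 C, 5% CO2) of compound exposure in infected erythrocytes (0.05% parasitemia, 2% hematocrit). Luciferase-reporter P. falciparum; decreased luminescence indicates inhibited growth, aimed at apicoplast-acting delayed death.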
HCV inh – inhibitors of hepatitis C virus infection; Huh7.5.1 HCVcc-Cre infection, luciferase reporter, 44 h; Potency, µM (titrated, usually from 41.8 µM), inactives show at the top dose activity change, negative = inhibition, hits mostly inhibitors; 340,000 tested, 3.4% active; AID 651820
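Luciferase read-out (15 sec integration) after a 15 min room-temperature substrate step quantifies HCVcc-Cre infection. Cells, 1,000 per well, had compound added 4 h post-plating, then virus at ~0.5 moi, and were cultured 44 h.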
AMA1-RON2 inh – inhibitors of Plasmodium falciparum AMA1-RON2 interaction | AlphaScreen AMA1-biotinylated RON2 peptide binding | Potency, µM (top dose mostly 58.2 µM), without a hit: at the top dose activity change, negative = inhibition, actives largely listed as inhibitors | 360,000 tested, 0.2% active;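 note: 0% = vehicle wells and -100% = peptide control; nearly all actives have a fitted effect of over 45% in size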
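AMA1 (3D7) with his tag at 25 nM final met compounds first, then biotinylated RON2 peptide at 25 nM; detection used donor plus acceptor beads, 10 µg/mL apiece, read by AlphaScreen after 30 min at room temperature.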
Pf growth 48h – P. falciparum growth inhibition at 48 hours (one generation). P. falciparum luciferase growth in erythrocytes, 48 h. Potency, µM (highest dose often 28.7 µM), inactives show top-dose activity change, negative = inhibition, actives largely listed as inhibitors. 310,000 tested, 5.9% active. AID 504832
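Compounds are pin-transferred into medium, infected erythrocytes (2% hematocrit, 0.1% parasitemia final) are added, and plates sit one parasite generation at 37 C in 5% CO2. Detection reagent is then added and luminescence measured.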
* marks the source's active call; other numbers are inactive results; ? = inconclusive; . = no result given; [ ] = dose if it differs, or a comment. An excerpt weighted towards active compounds, which were near 11% of everything screened. Calls come from the whole dose curve; as a rule, active = well fitted curve in the direction sought with a large enough effect; inconclusive = small, poorly fitted or top-dose-only effect, or another doubt; inactive = no such curve, though single readings can be large; an effect the other way counts as inactive or inconclusive. Unless noted, % is set by controls: 0 for no effect and ±100 for the full control effect; potency is the fitted concentration of half-maximal effect.

SMILES	AmpC detergent	AmpC no deterg	Pf growth 96h	HCV inh	AMA1-RON2 inh	Pf growth 48h
Cc1nn(-c2ccccc2)c(Cl)c1C(=O)NCCCCNC(=O)c1c(C)nn(-c2ccccc2)c1Cl	-4%	47%	.	?	-7%	13µM*
CSCCn1c(C(C)(C)C)cc(C(=O)O)c1C	9%	-4%	8.3µM*	-5%	-1%	-5%
c1ccc(C2[C@H]3CN(Cc4cccnc4)[C@H](c4ccccc4)C34CC2(c2cccnc2)C4)cc1 (some centres not stated)	-4%	62%	2.9µM*	48%[8.37 µM]	4%	2.3µM*
Cc1ccc(-c2nnc(Nc3ccccc3)c3ccccc23)cc1S(=O)(=O)NCC1CCCO1 (configuration not stated)	?	-2%	?	?	-7%	4.1µM*
S=c1[nH]ncn1/N=C/c1ccco1	.	.	.	.	33%	.
COC(=O)c1cccc(CN2C(=O)SC(Nc3ccccc3C)C2=O)c1 (configuration not stated)	16%	.	.	.	.	.
Fc1ccc(N/N=C(/c2ccccc2)c2ccccn2)cc1	9%	-13%	5.2µM*	?	-9%	?
CC(C)Oc1ccccc1/C=N/NC(=O)C1CCCC1	-4%	-23%	2.6µM*	-7%	-1%	-3%
O=C(Nc1ccccc1Br)C(Cc1ccccc1)NS(=O)(=O)c1cccc2nsnc12 (configuration not stated)	2%	.	.	.	.	.
N#CC1=C2SC=C(c3ccc(Br)cc3)N2CCCC1=O	-2%	-16%	244%	11µM*	17%	155%
CCOc1ccc(-c2c(C(=O)N/N=C/c3cccc(Br)c3)nnn2-c2nonc2N)cc1	1%	16µM*	2.9µM*	34%	41%	?
Cc1ccc(CNC(=O)CN(Cc2cccs2)C(=O)C2(C)CC(=O)N=C3C=CC=CN32)cc1 (configuration not stated)	?	-8%	1.7µM*	-2%	3%	11%
CCOCCCn1c(SC(C(=O)Nc2cc(C)ccc2C)c2ccccc2)nnc1-c1ccc(Cl)cc1 (configuration not stated)	-3%	-34%	9.3µM*	?	-11%	12µM*
COc1ccc(CCn2cnc3c([nH]c4ccccc43)c2=O)cc1	-12%	-13%	13%	6%	-7%	8%
COc1ccc(N/N=C(/C(C)=O)N2CCCc3ccccc32)cc1	-5%	-10%	12µM*	-58%	16µM*	4%
Nc1cc(S(=O)(=O)Nc2ccc(Cl)cc2)ccc1N1CCOCC1	-1%	-27%	1%	?	-7%	13%
Cc1nc2nc(SCC(=O)NCc3ccccc3)nn2c(C)c1Cc1ccccc1Cl	7%	.	.	.	.	.
COc1ccc(N2CCN(S(=O)(=O)c3ccc4c(c3)CCCC4)CC2)c([N+](=O)[O-])c1	5%	-22%	0%	5µM*	-26%	2%
Cn1c(=O)[nH]c(=O)c2c1nc(SCCC(=O)O)n2Cc1cccc(Br)c1	0%	-54%	5%	-1%	-1%	-17%
COC(=O)C1=C(c2ccc(-c3ccccc3)c(F)c2)C[C@@H]2CC[C@H]1N2C(=O)NC(C)C	-7%	179%	?	?	-1%	?
O=C(O)c1cc2nc(-c3ccccc3)cc(-c3ccccc3)n2n1	5%	-26%	?	2%	16%	?
COc1ccc(OCC(=O)NNc2c3ccccc3nc3ccccc23)cc1	?	?	2.1µM*	6.3µM*	-17%	7.4µM*
O=C(/C=C/c1ccco1)Nc1ccc(Cl)c(S(=O)(=O)N2CCOCC2)c1	5%	-57%	-29%	10µM*	-5%	?
C/C(=N\Nc1ncnc2sc(C)c(C)c12)c1ccccn1	6%	70%	0.046µM*	?	-25%	0.17µM*
Cc1nc2cccnc2n1C1CCN(C(=O)Nc2ccc(Cl)cc2)CC1	10%	.	.	.	.	.
